High-throughput results from PubChem BioAssay.
Gal4-VP16 FLuc = counter-screen for ROR gamma inhibitors: Gal4-VP16 reporter | AID 2546 | Drosophila S2 Gal4-VP16 UAS-luciferase, luminescence, 20 h | actives 3.5% (n = 310,000) | Potency, µM (top dose mostly 53.6 µM), inactives show at the highest dose activity, negative = inhibition, hits mostly inhibitors;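 further: Gal4-VP16 expression switched on by copper sulfate through the metallothionein promoter; nearly all actives have a fitted effect of over 50% in size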
RORgamma inh = inhibitors of mouse ROR gamma transcriptional activity. P51450. Drosophila S2 Gal4-RORgamma UAS-luciferase reporter, 20 h. Potency, µM (top dose mostly 53.6 µM), without a hit: at the top dose activity change, negative = inhibition, most hits filed as inhibitors. actives 5.4% (n = 310,000). AID 2551; further: nearly all actives have a fitted effect of over 60% in size
Target sequence (P51450 whole entry, looked up, the tested form may be a part): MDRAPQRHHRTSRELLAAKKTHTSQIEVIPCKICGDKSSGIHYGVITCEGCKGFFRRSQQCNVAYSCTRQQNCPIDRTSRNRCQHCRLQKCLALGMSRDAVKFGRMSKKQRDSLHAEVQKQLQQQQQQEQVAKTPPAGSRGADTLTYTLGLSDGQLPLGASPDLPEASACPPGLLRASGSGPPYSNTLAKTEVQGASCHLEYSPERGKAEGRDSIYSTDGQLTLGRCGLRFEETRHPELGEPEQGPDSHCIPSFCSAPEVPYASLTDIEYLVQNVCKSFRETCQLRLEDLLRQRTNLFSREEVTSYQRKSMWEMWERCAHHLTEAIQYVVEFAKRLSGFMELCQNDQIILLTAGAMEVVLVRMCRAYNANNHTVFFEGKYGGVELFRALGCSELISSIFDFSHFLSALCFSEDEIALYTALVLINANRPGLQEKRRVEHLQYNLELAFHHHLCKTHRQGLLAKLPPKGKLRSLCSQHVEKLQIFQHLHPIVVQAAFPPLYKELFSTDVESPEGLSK
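A Gal4/UAS one-hybrid system in insect cells: metallothionein-promoter Gal4–ROR gamma fusion plus Photinus luciferase reporter. Copper sulfate 700 uM final, 20 hr ambient incubation, luminescent detection after 10 min with reagent.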
Luc counter = blocks Kinase-Glo luciferase, a counter-screen artifact; Kinase-Glo luciferase, ATP luminescence, 8 min; Potency, µM (top dose mostly 38.3 µM), for inactives: at the top dose activity change, negative = inhibition, actives largely listed as inhibitors; Q27757; actives 0.28% (n = 200,000); further: nearly all actives have a fitted effect of over 60% in size
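Light output from Kinase-Glo luciferase with luciferin and 10 uM ATP in 50 mM imidazole pH 7.2, KCl, MgCl2, Tween 20, BSA; compound pin-delivered, 8-min ambient incubation, then luminescence read.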
* marks the source's active call; other numbers are inactive results; ? = inconclusive; · = no result given; [ ] = dose if it differs, or a comment. Most compounds without a hit are left out; they make up all but 6.4% or so of the library. The call rests on the fitted dose curve; in most records, active means well fitted curve in the direction sought with a large enough effect; inconclusive means small, poorly fitted or top-dose-only effect, or another doubt; inactive means no such curve, though single readings can be large; an effect the other way counts as inactive or inconclusive. On the % scale 0 is the no-effect control and ±100 the full control effect; potency means the concentration at half of the fitted maximal effect.

SMILES | Gal4-VP16 FLuc | RORgamma inh | Luc counter
O=C(CCN1C(=O)[C@@H]2Cc3ccccc3CN2C1=O)NCc1ccc(Cl)cc1 | -5.6% | -0.5% | ·
COc1ccc2nc(NC(=O)c3cc(C)oc3C)sc2c1 | ? | ? | 12.6µM*
CC(C)Nc1nc(Oc2cccc(Cl)c2Cl)cc(C(F)(F)F)n1 | ? | ? | -5.3%
COc1cccc(C(=O)Cn2c(=N)n(C)c3ccccc32)c1 | ? | 10µM* | 2.6%
COc1ccc(-n2cc(-c3ccccc3)c3c(N4CC(C)OC(C)C4)ncnc32)cc1 (stereo unspecified) | -6.5% | 1.9% | -0.1%
O=C1c2ccccc2C(=O)C1c1ccncc1 | 11.2µM* | ? | -20.8%
Cc1cc(C)cc(-n2c(C)cc(/C=N/NC(=O)c3ccncc3)c2C)c1 | -8.1%[10 µM] | 7.08µM* | 5.3%
CSc1ccccc1NC(=O)COc1ccc(Cl)cc1Cl | 0.6% | ? | ·
CC(C)(C)c1ccc(/C=C/C(=O)c2ccc(NC3=NCCCS3)cc2)cc1 | 5.62µM* | ? | 4.2%
CC[C@@H](C)[C@H](CNC)NC[C@@H](Cc1cccc2ccccc12)NCCc1cccc(C(F)(F)F)c1 | ? | 12.6µM* | ·
NC(=O)CSc1nnc(Cn2cnc3ccccc32)o1 | -19.7%[10 µM] | 28.4% | 1.4%
COc1cc(C(=O)NCC2CCCO2)cc(OC)c1OC (stereo unspecified) | 1.3% | -15.4% | -2.6%
Nc1cc(=O)[nH]c(SCC(=O)Nc2ccccc2Sc2ccccc2)n1 | -10.4% | 27.2% | 1.8%
Cc1onc(-c2ccccc2)c1C(=O)N/N=C/c1ccc([N+](=O)[O-])s1 | 11.2µM* | 11.2µM* | -5.4%
Cn1cccc1C(=O)C(=O)Nc1ccc(Cl)cc1 | -27.4% | -22.3% | ?
S=C(Nc1cccc(Cl)c1)NC1CCCCC1 | 10µM* | 3.55µM* | -3.2%
Cc1cccnc1NC(=S)Nc1ncccc1C | 1.9% | ? | ·
C=CCOc1c(Cl)cc(CNc2nccs2)cc1OC | ? | 5.62µM* | -2.1%
Cc1cccc(CN2CCC(n3nccc3NC(=O)CCCc3ccccc3)CC2)n1 | 20.1% | 5.2% | ·
CN(C)S(=O)(=O)c1cccc(COC(=O)Cc2c(F)cccc2Cl)c1 | ? | 28.0% | ·
C[C@H](C(=O)OCO/N=[N+](\[O-])N1CCCC1)c1cccc2ccccc12 | -1.9% | 15.5% | ·
Cc1cc(OC(C)C(=O)NCC2CCC(C(=O)O)CC2)c2c(C)c(C)c(=O)oc2c1 (stereo unspecified) | 5.6% | -22.1% | ·
CCCOC(=O)c1ccc(Oc2c(-c3ccc(OCC)cc3O)n[nH]c2C)cc1 | -4.4% | -8.4% | -3.1%
Cc1ccc(C(=S)NCS(=O)(=O)c2ccc(C)cc2)cc1 | 8.91µM* | 2.82µM* | -0.1%
O=C(c1cccc(F)c1)N1CCN(c2cccc(Cl)c2)CC1 | 3.8% | -7.2% | 0.7%
SMILES | Gal4-VP16 FLuc | RORgamma inh | Luc counter
CCCn1c(-c2ccc(F)cc2)nc2c(NCCN(C(C)C)C(C)C)nc(C)nc21 | -5.7% | -29.5% | -2.9%
CCn1cc(C2=NC(C)(C)CO2)c2ccccc21 | ? | 20µM* | -1.7%
C=CCOc1ccc(C(=O)/C=C2/C(=O)Nc3ccccc32)cc1 | -16.6% | ? | ·
CCCCNC(=S)Nc1ccc(-c2nc3ccc(C)cc3s2)cc1 | ? | 3.16µM* | 2.0%
O=C(O)CCc1nc(-c2ccccc2-n2cccc2)no1 | · | · | -5.6%[7.66 µM]
Cc1ccc(S(=O)(=O)Oc2ccccc2/C=N/O)cc1 | 8.3% | 6.4% | 1.6%
N#CCC(=O)N/N=C/c1ccc(N2N=C(c3ccccc3)CC2c2ccccc2)cc1 (stereo unspecified) | 1.8% | -42.5% | ·
Cc1cc2cc(CNC(=O)c3ccc(Br)o3)ccc2[nH]1 | 0.8% | -15.2% | ·
O=c1c2ccc(Cl)cc2nc(-c2ccc([N+](=O)[O-])cc2)n1O | 17.8µM* | 8.91µM* | 2.8%
COc1ccc([C@@H]2[C@@H]3C(=O)N(C(C)(C)C)C(=O)[C@@H]3[C@]3(CC(C)C)C(=O)N(c4cccc(Br)c4)C(=O)N23)cc1 | -5.2% | -7.8% | ·
CCNC(=S)NC(=NCc1cccnc1)Nc1nc(C)cc(C)n1 | ? | 11.2µM* | ·
Cc1ccc(S(=O)(=O)N(CC(=O)O)c2cccc(Cl)c2)cc1 | · | · | 1.3%
O=[N+]([O-])c1ccc(Cl)c(NC(=S)N2CCCC2)c1 | -14.0% | 10.8% | ·
CN(C)CCCN1c2ccccc2Sc2cnccc21 | · | · | -2.6%[7.66 µM]
CSc1nc(S(=O)(=O)c2ccccc2)c(Cl)s1 | -6.7% | -0.8% | 1.9%
COc1ccccc1NC(=O)/C(C#N)=C/c1cccnc1 | -0.9% | -29.6% | ·
CCOC(=O)c1sc2nc(SCC(=O)N(CC)CC)n(CCCN3CCCC3=O)c(=O)c2c1C | -4.2% | 10.8% | 0.2%
Cc1cc(C)nc(SSc2nc(C)cc(C)n2)n1 | 6.31µM* | 5.62µM* | ·
CC(=O)Nc1ccc(NS(=O)(=O)c2ccccc2)cc1 | -0.9% | -0.8% | 12.0%
COc1cc(NC(=O)c2ccc([N+](=O)[O-])cc2)c(OC)cc1NC(=O)CC(C)C | -8.7% | 0.2% | 9.7%
CN(C)C1CCN(C(=O)c2ccc(-n3c(=O)c(=O)[nH]c4ccccc43)cc2)C1 (stereo unspecified) | · | · | -1.9%
O=C(c1ccccc1)C(CCC(CN1CCOCC1)C(=O)c1ccccc1)CN1CCOCC1 (stereo unspecified) | 7.94µM* | ? | -2.8%
c1ccc(CN=C2NN=C(c3ccccc3)CS2)cc1 | -75.6% | ? | -4.9%
COc1ccc(NC(=O)c2ccc(NC3=NC4CS(=O)(=O)CC4S3)cc2)cc1 (stereo unspecified) | 1.6% | -1.0% | ·
Cn1c(=O)c2sccc2n2c(CCCC(=O)Nc3ccc(F)cc3F)nnc12 | 3.5% | 33.2% | ·
SMILES | Gal4-VP16 FLuc | RORgamma inh | Luc counter
Cc1ccc(-c2cc(C(F)F)nc(N3CCOCC3)n2)cc1 | -17.7%[10 µM] | -5.9% | 1.0%
CNC(=S)N1CCN(c2nc(-c3cccc(OC)c3)cs2)CC1 | 23.9% | -1.5% | ·
O=C(NC(=S)N1CCN(C/C=C/c2ccccc2)CC1)c1ccco1 | 3.98µM* | 1.12µM* | 2.8%
CCCc1nc2ccccc2c(=O)n1/N=C/c1ccc(O)cc1 | -11.7% | 24.8% | 1.6%
O=C(CCC(=O)NNC(=S)Nc1ccccc1)NCc1ccccc1 | ? | 10µM* | 10.9%
Cc1ccc(S(=O)(=O)CCC(O)c2ccc(Cl)cc2)cc1 (stereo unspecified) | -7.8% | 13.3% | ·
Cc1cc(C)c2[nH]c(O)c(N=NC(=O)c3cc4c(s3)CCCC4)c2c1 | 5.6% | 20.9% | 0.5%
C[C@]12CC[C@@H]3c4ccc(O)cc4CC[C@H]3[C@@H]1C[C@H](O)C2O (stereo partly specified) | 2.8% | 9.3%[10 µM] | ·
CC(C)(C)c1ccc(-c2n[nH]c(=S)n2C2CCCC2)cc1 | 4.47µM* | 2.51µM* | -1.0%
